Results as given in PubChem BioAssay (NCI).
The panel holds about 79,000 compounds, 15% with a hit somewhere; the sample as a whole holds those more often. Unmarked numbers belong to inactive results. The source made the active and inactive calls. Rule as the data show it: active = growth inhibition above about 70%; inactive = the rest. Where a SMILES comes first, the peptide text is derived from it. [ ]: non-standard residue; d: D form. The star is where a group is joined. Hyp = O=C(O)[CH]1C[CH](O)CN1; Cbz = O=C(OCc1ccccc1)*

Assay: NCI Yeast Anticancer Drug Screen. Data for the rad50 strain (AID 155);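 also: 0% = growth of vehicle-only cultures of the same strain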
Details: S. cerevisiae rad50 strain growth inhibition; at 50.0 µM; stronger effect = higher value
How it was run: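 Readout: growth inhibition relative to vehicle-treated cultures. Compound exposure was carried out in a genetically defined yeast strain deficient in DNA damage repair.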
`CC(C(=O)O)C1(O)CCCCC1` (configuration not stated) gave a growth inhibition of 0.6%. `COc1ccc2c(c1)CCC1C(=O)NN=C21` (configuration not stated) gave a growth inhibition of 12.8%. `CC(=O)N1OCCc2ccccc21` showed a growth inhibition of 8.2%. Compound `NC(=O)CNC(=O)C1CC(O)CN1C(=O)C1CCCN1C(=O)OCc1ccccc1` (stereo not drawn) (Cbz-Pro-[Hyp]-Gly-NH2; configuration not given here) has a growth inhibition of -3.9%. For `CCCc1c(O)ccc(C)c1C`, the growth inhibition was 14.6%. Compound `c1ccc(C(c2ccccc2)c2cc(-c3cc(C(c4ccccc4)c4ccccc4)[nH]n3)n[nH]2)cc1` has a growth inhibition of -9.25%. Compound `O=C(O)CSC(=S)c1ccccc1` has a growth inhibition of 16.4%. With `Cn1c(=N)n(CC(=O)NC23CC4CC(CC(C4)C2)C3)c2ccccc21` the growth inhibition was 11.8%. For `O=C1C(N=Nc2ccc(S(=O)(=O)Nc3ccccn3)cc2)C(=O)N(c2ccccc2)C(=S)N1c1ccccc1`, the growth inhibition was 8.8%. `O=C(O)C(O)(O)C(O)(O)C(=O)O` gave a growth inhibition of 6.35%. For `CCCCCCCCCCCCCCCCCCS`, the growth inhibition was -1.15%. With `O=c1[nH]cc(COCC(O)CO)c(=O)[nH]1` (configuration not stated) the growth inhibition was -27%. For `Cc1c2c(cc3c1[nH]c1ccccc13)C(=O)c1ccccc1C2=O`, the growth inhibition was 75.5% (active). In the case of `Cc1ccc(Cl)cc1NC(=O)C(Br)C(Br)C(=O)O` (configuration not stated), the growth inhibition is reported as 93.2% (active). `Cc1ccc(S(=O)(=O)/N=C/C=P(c2ccccc2)(c2ccccc2)c2ccccc2)cc1` gave a growth inhibition of 11.4%. In the case of `COc1ccc(C=Nc2ccc([N+](=O)[O-])cc2O)cc1`, the growth inhibition is reported as 12.9%. With `O=C1C=C(Sc2ccccc2)c2nccc3c2c1nc1ccccc13` the growth inhibition was 34.9%.
